This note sets out measurements from PubChem BioAssay AID1851 (National Center for Advancing Translational Sciences (NCATS), 2009).

Usually AC50 stands for the midpoint of the concentration-response curve, whichever way the signal moves.

The structures appear in SMILES notation. Several values for one entry are separate records, joined by “and”; a condition that tells them apart may be missing. Equal values may be shown once. Among all 16,000 compounds or so, about 4,000 (25%) were called active. Another 26% or so got no clear call; they are omitted. Only a sample is shown. Values without a mark were called inactive. Calls come from the whole dose curve; as a rule, active = well fitted curve in the direction sought with a large enough effect; inconclusive = small, poorly fitted or top-dose-only effect, or effect the other way; inactive = no such curve, though single readings can be large or run the other way.
% is set by controls: 0 for no effect and ±100 for the full control effect.

The assay deals with Cytochrome P450 2C9 (Homo sapiens) (UniProt P11712). Briefly: Cytochrome panel assay with activity outcomes. Particulars: recombinant CYP, pro-luciferin dealkylation, luminescence, p450-cyp2c9; series mostly up to 57.1 µM; activity, negative = inhibition: at the top concentration.
Cytochrome P450 2C9 (Homo sapiens), sequence (P11712 whole entry, looked up): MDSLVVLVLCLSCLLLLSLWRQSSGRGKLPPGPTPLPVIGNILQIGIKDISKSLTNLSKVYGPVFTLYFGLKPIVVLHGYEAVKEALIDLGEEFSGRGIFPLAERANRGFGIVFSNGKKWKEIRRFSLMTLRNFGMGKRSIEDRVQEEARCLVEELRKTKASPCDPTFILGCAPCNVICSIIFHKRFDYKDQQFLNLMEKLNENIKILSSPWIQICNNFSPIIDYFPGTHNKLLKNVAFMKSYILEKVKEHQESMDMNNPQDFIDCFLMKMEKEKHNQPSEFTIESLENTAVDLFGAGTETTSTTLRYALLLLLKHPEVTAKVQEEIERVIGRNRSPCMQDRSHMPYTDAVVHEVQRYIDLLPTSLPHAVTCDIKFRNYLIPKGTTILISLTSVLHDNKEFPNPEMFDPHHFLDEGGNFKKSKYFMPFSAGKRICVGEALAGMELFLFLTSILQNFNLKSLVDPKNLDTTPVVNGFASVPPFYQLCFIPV
Turning to `C[C@H](N[C@@H](C)COc1ccccc1)[C@H](O)c1ccc(O)cc1`, the activity, negative = inhibition is -13.1% [at 25.6 µM]. Still for that read-out and setting: the result for `CNc1cc(-c2ccccc2C(F)(F)F)ncn1` reads 22.5% [at 2.29 µM]; that for `C[C@@H]1O[C@H]2C3=C(C(=O)[C@H]4O[C@@H]4[C@H]3O)[C@@H]1[C@@H]1[C@@H](C)OC=C3[C@H](O)[C@H]4O[C@@H]4/C(=N\OCc4ccccc4)[C@]312`, -27.9% [at 11.4 µM].

For `COc1ccc(C(=O)N2CCC3(CC2)CCN(c2ccncc2)CC3)cc1`, the “activity, negative = inhibition” value was 1.22%. Same read-out and setting: then `CS(=O)(=O)Nc1cccc(-c2cc(NCc3ccccc3)ncn2)c1`, with 22.3% [at 2.29 µM]; and `c1ccc2c(Nc3ccncc3)nc(-c3ccoc3)nc2c1`, with -11.6% [at 2.29 µM]; and `COC(=O)C/C=C\[C@@H](C)[C@@H](/C=N\O[C@@H](C)c1cn([C@H](CO)Cc2ccccc2)nn1)OC`, with -11.4% [at 11.4 µM] and -9% [at 11.4 µM].

Take `COc1cccc(Cn2c(=O)c(-c3cccs3)nc3cnc(N4CCNCC4)nc32)c1`: the AC50 is 12.6 µM (active). As to `COc1cc(CNCc2cccs2)ccc1OCC(=O)NC(C)(C)C`, the “activity, negative = inhibition” value is -12.4%. As for `Cc1c(C)c2c(c(C)c1O)CC[C@@](C)(C(=O)O)O2`, the activity, negative = inhibition is 1.61% [at 25.6 µM]. On to `CCOC(=O)CC(=O)CSc1nc(-c2cccnc2)cc(C)c1C#N`, for which the AC50 was 1.26 µM (active). Still for that read-out and setting: then `Cc1onc(-c2c(Cl)cccc2Cl)c1C(=O)N1CCc2ccccc2C1`, with 3.16 µM (active). `c1csc(CNc2ccnc(-c3ccc4c(c3)OCO4)n2)c1`: the activity, negative = inhibition is -22.4% [at 2.29 µM]. With `COCC(C)n1c(C)cc(C(=O)CSc2nnc(Nc3ccccc3F)s2)c1C` (stereo not given), the concentration at half-maximal activity (AC50) was 11.2 µM (active).

As to `COC(=O)[C@@H]1CC[C@H](C)[C@@H](c2ccc(C)cc2)N1C(=O)c1ccc(/C=N\O[C@@H](C)c2cn([C@H](CO)Cc3ccccc3)nn2)cc1`, the AC50 was 3.16 µM (active) and 2.51 µM (active). On the same count and under the same terms, then `S=C1SCN(CCN2CCOCC2)CN1Cc1ccccc1`, with 12.6 µM (active). Take `CC[C@]1(O)C[C@@H]2CN(CCc3c([nH]c4ccccc34)[C@](C(=O)OC)(c3cc4c(cc3OC)N(C=O)[C@H]3[C@@](O)(C(=O)OC)[C@H](C(=O)OC)[C@@]5(CC)C=CCN6CC[C@]43[C@H]65)C2)C1`: the “activity, negative = inhibition” value is -28.6%. On the same count and under the same terms, the result for `CC(=O)OC[C@H]1O[C@@H](ON=C(C)C)[C@H](OC(C)=O)[C@@H](OC(C)=O)[C@H]1OC(C)=O` reads 6.05% [at 11.4 µM]. As for `CN1CCCN(C)C1c1cc([N+](=O)[O-])ccc1O`, the activity, negative = inhibition was -15.9% [at 11.4 µM]. On the same count and under the same terms, then `CN(C)c1ccc(-c2nccc(NCCN3CCOCC3)n2)cc1`, with 5.77% [at 2.29 µM]. As for `O=C(Nc1ccccc1N1CCN(C(=O)c2ccccc2)CC1)c1cc(Br)ccc1Cl`, the AC50 was 2.51 µM (active). As to `COc1ccc(-c2cc(C3CCN(c4ccc(C(C)=O)cc4[N+](=O)[O-])CC3)[nH]n2)cc1`, the AC50 was 7.94 µM (active). Turning to `Cc1noc(C)c1-c1nccc(N2CCOCC2)n1`, the activity, negative = inhibition is 7.39% [at 2.29 µM]. As for `CN1CCN(c2ccnc(-c3ccc(N(C)C)cc3)n2)CC1`, the “activity, negative = inhibition” value is 4.88% [at 2.29 µM]. Take `CSc1nc2ccccc2cc1/C=C(\C#N)c1ccc(Cl)cc1Cl`: the half-maximal activity concentration (AC50) is 25.1 µM (active). On the same count and under the same terms, then `N#C/C(=C\c1cc([N+](=O)[O-])c(N2CCCCC2)cc1N1CCCCC1)c1nn(-c2ccccc2)c(N)c1C#N`, with 0.316 µM (active). For `O=C(c1ccccc1)[C@@H]1O[C@H]1c1ccc(-c2ccccc2)cc1`, the half-maximal activity concentration (AC50) was 12.6 µM (active).

`Cc1ccc(-c2noc(CN3CCN(C(c4ccccc4)c4ccccc4)CC3)n2)cc1`: the AC50 was 5.01 µM (active).

Take `COCCNc1nc(-c2ccccc2C)nc2ccccc12`: the activity, negative = inhibition was -5.55% [at 2.29 µM]. The same measure, in the same setting: then `Cc1ccccc1-c1cncnc1Nc1ccc(F)cc1`, with -14.2% [at 2.29 µM].

`Cc1noc(C)c1-c1cc(Nc2ccccc2)ncn1`: the activity, negative = inhibition is -12.1% [at 2.29 µM]. In the case of `O=c1c(-c2ccc(F)cc2)nc2cncnc2n1C1CC1`, the “activity, negative = inhibition” value was 8.93%.

With `O=[N+]([O-])c1ccc2c(c1)Cc1cc(N=Cc3ccc4c(c3)OCO4)ccc1-2`, the “activity, negative = inhibition” value is -3.27% [at 11.4 µM].

On to `O=C(Cc1ccc(-n2c(=O)[nH]c3ccccc3c2=O)cc1)N1CCN(c2cccc(Cl)c2)CC1`, for which the AC50 is 3.55 µM (active). As for `C#CCCCO/N=C1/C[C@@H](O)[C@@H](O)[C@@H]2[C@@H]3C(=O)N(C4CCCCC4)C(=O)[C@H]3CC[C@H]12`, the “activity, negative = inhibition” value was 6.11% [at 11.4 µM]. In the case of `N=C(N)SCCc1ccncc1`, the activity, negative = inhibition is 6.27% [at 11.4 µM]. As for `Cc1ccc(/C(N)=N/OC(=O)Cc2cccs2)cc1`, the half-maximal activity concentration (AC50) was 7.08 µM (active). Turning to `CC(C)N1CCC(=NNC(=O)c2ccc(Br)o2)CC1`, the “activity, negative = inhibition” value was -17%. For `C/C(=N\N1CCN(C2c3ccccc3-c3ccccc32)CC1)c1ccncc1`, the AC50 was 2.24 µM (active).

`C[C@]1(O)CC[C@H]2[C@H]3CC=C4N5CCN=C5CC[C@@]4(C)[C@H]3CC[C@@]21C`: the activity, negative = inhibition was -4.16% [at 11.4 µM]. Consider `C=CC[C@@H]1C=C[C@@H](O/N=C\[C@@H](OC)[C@H](C)/C=C\CC(=O)OC)[C@@H](CO)O1`, for which the activity, negative = inhibition is 21.3% [at 11.4 µM]. Regarding `CCn1c(CCCc2nc3c([nH]2)c(=O)n(C)c(=O)n3C)nc2c1c(=O)n(C)c(=O)n2C`, the activity, negative = inhibition is 6.37% [at 11.4 µM]. Same read-out and setting: then `c1cncc(CNc2ncncc2-c2cccnc2)c1`, with 4.39% [at 2.29 µM].

Take `CN1c2ccccc2C(O)=C(C(=O)Nc2ccccc2)S1(=O)=O`: the half-maximal activity concentration (AC50) is 2.82 µM (active). As to `C[C@@]12CCC(=O)C=C1CC[C@H]1[C@@H]2[C@@H](O)C[C@]2(C)[C@@H]1CC[C@@]2(O)C(=O)COC(=O)C1CCCC1`, the activity, negative = inhibition is -1.4% [at 11.4 µM].
